Results published in the supplement of paper PMC10849652.
The full data set covers some 8,800 targets. This sample favours those with a hit. About 0.5% of all pairs of compound and target were hits.

Columns and labels:
Assay in all cases: log2 fold change, soluble protein after heating vs DMSO (PISA); higher = thermal stabilisation; K562 lysate, 10 uM; active = over 0.2 and 3.5 SD of the protein, either way, in both replicates (recomputed)
[1] = compound: NCC(=O)Nc1ccc(-n2nc(C(F)(F)F)cc2-c2ccc3c(ccc4ccccc43)c2)cc1
Summary of the method: (§1)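 Soluble protein was defined as the supernatant remaining after 21,000xg for 90 min, following pooling of heated aliquots and adjustment to 0.5% NP-40 at 4°C. Before that, crude K562 extract at 1 mg/mL protein in PBS pH 7.4 with 1 mM MgCl2 was treated with 10 μM compound for 30 min and heated for 3 min across 48°C-58°C. Quantification used TMTpro 16plex LC-MS/MS with channel sums equalised, and values are log-two fold changes in thermal stability relative to solvent controls from duplicates.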

[2] = compound: O=C(CCCCCCC(=O)Nc1ccccc1)NO [vorinostat]
Summary of the method: as §1

[3] = compound: O=C(O)c1ccc2c(c1)nc(Nc1cccc(Cl)c1)c1ccncc12 [silmitasertib]
Summary of the method: as §1

[4] = compound: O=C1NC(=O)C(c2cnc3ccccn23)=C1c1cn2c3c(cc(F)cc13)CN(C(=O)N1CCCCC1)CC2
Summary of the method: as §1

[5] = compound: c1cn2cc(-c3ccc4cn[nH]c4c3)nc(Nc3ccc(N4CCOCC4)cc3)c2n1 [entospletinib]
Summary of the method: as §1

Measured: log2 fold change

PHKG1 isoform 2 (UniProt Q16816)
Sequence of UniProt Q16816 (Q16816 whole entry, looked up): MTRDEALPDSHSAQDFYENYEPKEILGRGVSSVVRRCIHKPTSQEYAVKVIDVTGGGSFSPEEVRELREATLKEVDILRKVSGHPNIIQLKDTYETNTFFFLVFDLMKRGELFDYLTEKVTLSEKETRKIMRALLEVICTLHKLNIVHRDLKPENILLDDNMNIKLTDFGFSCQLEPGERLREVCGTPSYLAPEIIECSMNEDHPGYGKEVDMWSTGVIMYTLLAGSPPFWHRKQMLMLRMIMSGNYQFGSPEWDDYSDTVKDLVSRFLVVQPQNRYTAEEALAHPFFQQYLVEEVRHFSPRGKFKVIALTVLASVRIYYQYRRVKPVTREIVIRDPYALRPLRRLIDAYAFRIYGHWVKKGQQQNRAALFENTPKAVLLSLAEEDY
inactive: [1] 0.053 | [2] -0.342 | [3] 0.259 | [4] -0.123 | [5] -0.002

POGK (UniProt Q9P215)
Sequence of UniProt Q9P215 (Q9P215 whole entry, looked up): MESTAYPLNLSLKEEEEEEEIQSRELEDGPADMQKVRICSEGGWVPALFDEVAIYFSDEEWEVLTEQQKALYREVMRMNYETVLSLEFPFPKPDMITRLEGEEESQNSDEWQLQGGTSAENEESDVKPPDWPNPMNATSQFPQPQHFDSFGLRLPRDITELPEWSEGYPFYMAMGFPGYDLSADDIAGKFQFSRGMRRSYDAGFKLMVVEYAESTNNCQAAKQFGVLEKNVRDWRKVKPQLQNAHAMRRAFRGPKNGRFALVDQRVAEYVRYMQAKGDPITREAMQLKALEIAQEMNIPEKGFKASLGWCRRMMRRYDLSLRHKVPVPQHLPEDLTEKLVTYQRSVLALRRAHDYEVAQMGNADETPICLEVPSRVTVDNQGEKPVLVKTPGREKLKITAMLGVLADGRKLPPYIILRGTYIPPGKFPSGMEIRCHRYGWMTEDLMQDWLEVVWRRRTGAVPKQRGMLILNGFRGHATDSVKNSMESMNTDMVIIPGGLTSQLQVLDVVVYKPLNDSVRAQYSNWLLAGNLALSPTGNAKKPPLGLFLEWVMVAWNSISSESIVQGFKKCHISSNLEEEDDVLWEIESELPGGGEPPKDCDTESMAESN
inactive: [1] 0.018 | [2] -0.173 | [3] 0.002 | [4] -0.083 | [5] 0.3

PWP1 (UniProt Q13610)
inactive: [1] -0.082 | [2] 0.139 | [3] -0.033 | [4] 0.022 | [5] -0.003

PLEKHF1 (UniProt Q96S99)
Sequence of UniProt Q96S99 (Q96S99 whole entry, looked up): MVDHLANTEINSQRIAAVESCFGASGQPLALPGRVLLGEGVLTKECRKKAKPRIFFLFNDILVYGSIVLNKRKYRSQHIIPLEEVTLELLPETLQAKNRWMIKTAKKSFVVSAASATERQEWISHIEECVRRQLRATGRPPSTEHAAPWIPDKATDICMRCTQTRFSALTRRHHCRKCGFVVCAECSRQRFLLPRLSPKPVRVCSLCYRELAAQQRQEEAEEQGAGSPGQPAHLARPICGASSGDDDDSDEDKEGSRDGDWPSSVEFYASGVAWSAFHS
inactive: [1] -0.019 | [3] 0.07 | [4] -0.014 | [5] 0.014
active: [2] -0.272

PRKCD (UniProt Q05655)
Sequence of UniProt Q05655 (Q05655 whole entry, looked up): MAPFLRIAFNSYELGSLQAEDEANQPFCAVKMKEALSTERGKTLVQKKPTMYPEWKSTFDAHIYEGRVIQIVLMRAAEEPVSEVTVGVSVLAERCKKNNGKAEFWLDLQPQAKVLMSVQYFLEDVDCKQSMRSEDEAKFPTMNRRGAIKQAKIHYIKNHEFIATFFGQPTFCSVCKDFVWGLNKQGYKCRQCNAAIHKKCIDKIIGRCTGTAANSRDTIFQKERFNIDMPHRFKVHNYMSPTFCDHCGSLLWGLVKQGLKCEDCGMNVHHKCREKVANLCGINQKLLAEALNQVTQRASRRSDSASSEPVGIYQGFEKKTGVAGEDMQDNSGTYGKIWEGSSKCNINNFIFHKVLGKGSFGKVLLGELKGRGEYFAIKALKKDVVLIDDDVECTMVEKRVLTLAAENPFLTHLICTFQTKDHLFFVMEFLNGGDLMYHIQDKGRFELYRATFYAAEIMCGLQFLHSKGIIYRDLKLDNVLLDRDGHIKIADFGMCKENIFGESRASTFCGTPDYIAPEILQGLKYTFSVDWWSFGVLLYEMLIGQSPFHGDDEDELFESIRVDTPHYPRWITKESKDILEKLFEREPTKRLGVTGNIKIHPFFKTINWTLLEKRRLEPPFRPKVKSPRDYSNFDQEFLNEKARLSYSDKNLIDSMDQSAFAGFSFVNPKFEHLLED
inactive: [1] 0.008 | [2] -0.075 | [3] -0.006 | [4] -0.005 | [5] 0.019

PDIA4 (UniProt P13667)
Sequence of UniProt P13667 (P13667 whole entry, looked up): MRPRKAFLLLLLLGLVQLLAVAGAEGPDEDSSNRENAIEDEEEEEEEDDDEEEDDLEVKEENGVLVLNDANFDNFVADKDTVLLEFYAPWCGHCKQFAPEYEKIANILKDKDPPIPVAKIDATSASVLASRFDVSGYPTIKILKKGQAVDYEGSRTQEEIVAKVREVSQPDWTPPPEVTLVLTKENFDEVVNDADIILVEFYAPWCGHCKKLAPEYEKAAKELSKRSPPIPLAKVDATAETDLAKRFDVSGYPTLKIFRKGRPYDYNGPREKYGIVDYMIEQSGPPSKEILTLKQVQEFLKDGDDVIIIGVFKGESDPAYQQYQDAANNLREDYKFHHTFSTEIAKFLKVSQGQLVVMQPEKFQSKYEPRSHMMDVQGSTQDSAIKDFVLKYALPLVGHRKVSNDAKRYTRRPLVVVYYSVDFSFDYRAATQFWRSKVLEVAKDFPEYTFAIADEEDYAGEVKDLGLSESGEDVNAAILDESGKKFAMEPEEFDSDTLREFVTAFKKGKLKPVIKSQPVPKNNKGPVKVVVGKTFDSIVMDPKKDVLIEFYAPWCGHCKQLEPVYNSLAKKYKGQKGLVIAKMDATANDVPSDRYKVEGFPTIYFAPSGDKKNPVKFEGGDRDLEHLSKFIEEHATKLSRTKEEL
inactive: [1] 0.001 | [2] 0.119 | [3] -0.011 | [4] 0.021 | [5] 0.004

PI4KB (UniProt Q9UBF8)
Sequence of UniProt Q9UBF8 (Q9UBF8 whole entry, looked up): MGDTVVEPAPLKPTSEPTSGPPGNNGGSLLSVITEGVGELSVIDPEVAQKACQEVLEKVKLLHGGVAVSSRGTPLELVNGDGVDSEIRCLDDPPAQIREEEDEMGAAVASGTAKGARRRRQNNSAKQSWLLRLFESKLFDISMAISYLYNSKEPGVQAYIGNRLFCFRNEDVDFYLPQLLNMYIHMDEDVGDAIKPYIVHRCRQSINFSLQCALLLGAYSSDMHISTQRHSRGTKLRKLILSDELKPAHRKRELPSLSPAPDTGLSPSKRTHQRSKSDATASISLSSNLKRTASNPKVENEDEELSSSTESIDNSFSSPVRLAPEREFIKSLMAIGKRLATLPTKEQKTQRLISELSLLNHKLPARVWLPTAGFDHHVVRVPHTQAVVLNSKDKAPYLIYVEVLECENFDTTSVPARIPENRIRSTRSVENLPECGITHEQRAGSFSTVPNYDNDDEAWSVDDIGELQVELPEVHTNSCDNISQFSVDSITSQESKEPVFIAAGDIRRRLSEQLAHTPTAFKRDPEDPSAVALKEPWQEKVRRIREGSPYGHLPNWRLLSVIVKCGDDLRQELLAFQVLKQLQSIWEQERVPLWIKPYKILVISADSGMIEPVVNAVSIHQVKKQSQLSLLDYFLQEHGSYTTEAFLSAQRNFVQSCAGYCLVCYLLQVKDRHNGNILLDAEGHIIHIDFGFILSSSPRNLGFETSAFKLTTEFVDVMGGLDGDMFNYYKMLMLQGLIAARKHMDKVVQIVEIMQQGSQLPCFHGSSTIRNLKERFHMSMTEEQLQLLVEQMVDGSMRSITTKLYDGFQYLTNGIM
inactive: [1] -0.085 | [2] -0.132 | [3] 0.151 | [4] -0.044 | [5] 0.184

PFDN2 (UniProt Q9UHV9)
Sequence of UniProt Q9UHV9 (Q9UHV9 whole entry, looked up): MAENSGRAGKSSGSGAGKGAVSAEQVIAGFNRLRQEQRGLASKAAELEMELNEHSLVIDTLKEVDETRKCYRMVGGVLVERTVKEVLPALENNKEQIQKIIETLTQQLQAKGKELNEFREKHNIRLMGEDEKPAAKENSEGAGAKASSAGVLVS
inactive: [1] -0.049 | [2] 0.098 | [3] 0.015 | [4] -0.068 | [5] 0.007

PGLS (UniProt O95336)
Sequence of UniProt O95336 (O95336 whole entry, looked up): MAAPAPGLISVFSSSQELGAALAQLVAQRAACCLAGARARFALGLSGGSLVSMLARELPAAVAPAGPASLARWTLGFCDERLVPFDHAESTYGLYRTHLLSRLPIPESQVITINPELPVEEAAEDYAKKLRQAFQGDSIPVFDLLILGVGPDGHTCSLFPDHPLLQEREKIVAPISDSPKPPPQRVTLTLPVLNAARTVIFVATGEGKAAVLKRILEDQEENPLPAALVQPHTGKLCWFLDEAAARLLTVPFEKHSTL
inactive: [1] -0.08 | [2] 0.079 | [3] -0.034 | [4] 0.072 | [5] 0.003
